The nature of test [1]: ATG_PBREM_CIS: Attagene CIS-FACTORIAL HepG2 Assay for human Phenobarbital-responsive Enhancer Module (PBREM) (AID 2282955). The conditions noted are these: HepG2 PBREM cis-reporter, Attagene multiplexed transcription; actives raise or lower the signal. In a few lines:
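Readout: reporter mRNA, fluorescent RT-PCR fragments separated by capillary electrophoresis. System: HepG2 transiently transfected with cis-regulated reporter units. Exposure: 24 h. Analysis: bidirectional, DMSO baseline.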

The target in test [2] is Paired box protein Pax-6 (Homo sapiens) (UniProt P26367). As to the kind of experiment: ATG_Pax6_CIS: Attagene CIS-FACTORIAL HepG2 Assay for human Paired Box 6 (PAX6) (AID 2282956). Conditions: HepG2 CIS-FACTORIAL PAX6 reporter transcription, RNA readout; actives raise or lower the signal. In a few lines:
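Fluorescent RT-PCR products separated by capillary electrophoresis report PAX6-linked promoter mRNA in HepG2 cells 24 h post-dose. Curves fitted bidirectionally, DMSO as negative control.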

A short description of test [3]: ATG_PPRE_CIS: Attagene CIS-FACTORIAL HepG2 Assay for human Peroxisome Proliferator-activated Response Element (PPRE) (AID 2282958). The conditions noted are these: HepG2 PPRE cis-element reporter, Attagene transcription factor profiling; actives raise or lower the signal. The method in brief: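 After human HepG2 hepatoma cells were transiently transfected with cis-promoter reporter constructs, they were exposed to test chemicals for 24 hours. Reporter RNA was then reverse-transcribed, PCR-amplified, FAM-labeled, HpaI-digested and quantified by capillary electrophoresis.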

Test [4] can be described thus: ATG_RORE_CIS: Attagene CIS-FACTORIAL HepG2 Assay for human RAR-related Orphan Receptor Element (RORE) (AID 2282959). The conditions noted are these: HepG2 Attagene cis-factorial RORE reporter, mRNA; actives raise or lower the signal. In a few lines:
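Measured here: transcript induction of a cis-regulated reporter in HepG2 cells transiently transfected via FuGene 6. After 24 h, RNA was processed by RT-PCR and fluorescent capillary electrophoresis; DMSO defined baseline activity.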

Test [5] can be described thus: ATG_Sox_CIS: Attagene CIS-FACTORIAL HepG2 Assay for human SRY-box transcription factor (SOX) (AID 2282960). The conditions noted are these: HepG2 Attagene cis-factorial SOX reporter, mRNA; actives raise or lower the signal. The method in brief: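 Using transiently transfected HepG2 cells, reporter transcription driven by cis elements was assessed 24 h after dosing. Signal was fluorescence of capillary-separated RT-PCR products, with DMSO defining baseline activity.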

Test [6] has as its target Transcription factor Sp1 (Homo sapiens) (UniProt P08047). As to the kind of experiment: ATG_Sp1_CIS: Attagene CIS-FACTORIAL HepG2 Assay for human Specificity Protein 1 (Sp1) (AID 2282961). The conditions noted are these: HepG2 Sp1 cis-reporter transcription, actives raise or lower the signal. The method in brief: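 After transient transfection of HepG2 cells with cis-promoter reporter units and 24 h chemical treatment, reporter transcripts were quantified by RT-PCR and capillary electrophoresis fluorescence. Gain- and loss-of-signal fitted against DMSO.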

Test [7] can be described thus: ATG_SREBP_CIS: Attagene CIS-FACTORIAL HepG2 Assay for human Sterol Regulatory Element Binding (SREBP) (AID 2282962). Conditions: HepG2 Attagene cis-factorial SREBP reporter, mRNA; actives raise or lower the signal. In a few lines: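 Endogenous factor activity is measured in HepG2 through multiplexed reporter units under cis-element control. Following a 24 h incubation, reporter transcripts are reverse-transcribed, PCR-amplified and sized by capillary electrophoresis; activity is fitted in both directions relative to DMSO.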

For test [8], the target named is Signal transducer and activator of transcription 3 (Homo sapiens) (UniProt P40763). As to the kind of experiment: ATG_STAT3_CIS: Attagene CIS-FACTORIAL HepG2 Assay for human Signal Transducer and Activator of Transcription 3 (STAT3) (AID 2282963). Conditions: HepG2, Attagene cis-factorial STAT3 reporter transcription; actives raise or lower the signal. The method in brief: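 Uses human liver HepG2 transiently carrying cis-regulated reporter transcription units. Following 24 h dosing, reporter mRNA induction was detected by RT-PCR and capillary electrophoresis, analysed bidirectionally versus DMSO.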
Sequence of Signal transducer and activator of transcription 3 (Homo sapiens) (P40763 whole entry, looked up): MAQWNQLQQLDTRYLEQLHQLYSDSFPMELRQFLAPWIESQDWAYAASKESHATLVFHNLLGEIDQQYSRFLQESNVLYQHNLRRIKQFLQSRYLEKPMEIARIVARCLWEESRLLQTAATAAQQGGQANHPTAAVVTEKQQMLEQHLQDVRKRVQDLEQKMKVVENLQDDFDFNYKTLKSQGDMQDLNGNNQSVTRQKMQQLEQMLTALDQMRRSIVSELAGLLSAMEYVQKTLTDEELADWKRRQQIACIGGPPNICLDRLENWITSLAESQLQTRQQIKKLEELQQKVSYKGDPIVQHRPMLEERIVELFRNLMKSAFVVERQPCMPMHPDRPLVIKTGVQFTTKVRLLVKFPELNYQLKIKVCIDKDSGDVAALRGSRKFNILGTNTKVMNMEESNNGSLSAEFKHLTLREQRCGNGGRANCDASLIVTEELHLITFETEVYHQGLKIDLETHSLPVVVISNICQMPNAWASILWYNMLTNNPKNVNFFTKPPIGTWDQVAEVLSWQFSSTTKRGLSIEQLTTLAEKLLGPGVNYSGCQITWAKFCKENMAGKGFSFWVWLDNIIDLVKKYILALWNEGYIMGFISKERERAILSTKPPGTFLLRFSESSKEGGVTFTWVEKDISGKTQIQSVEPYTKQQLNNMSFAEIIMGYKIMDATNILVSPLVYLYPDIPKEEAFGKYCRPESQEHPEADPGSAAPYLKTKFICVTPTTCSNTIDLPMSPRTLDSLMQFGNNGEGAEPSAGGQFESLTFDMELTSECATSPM

A short description of test [9]: ATG_TA_CIS: Attagene CIS-FACTORIAL HepG2 Assay for human TA Basal Promoter (AID 2282964). The conditions noted are these: HepG2 Attagene CIS-factorial TA basal promoter reporter; actives raise or lower the signal. The method in brief: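 Read-out: fluorescent reporter-transcript fragments resolved by capillary electrophoresis after RT-PCR and HpaI digestion. Source: HepG2 cells carrying transiently transfected multi-reporter cis constructs, treated 24 h. Endpoint fitted bidirectionally relative to DMSO.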

The nature of test [10]: ATG_PXRE_CIS: Attagene CIS-FACTORIAL HepG2 Assay for human Pregnane X Receptor Element (PXRE) (AID 2282957). Conditions: HepG2 Attagene CIS-FACTORIAL PXRE reporter, mRNA; actives raise or lower the signal. The method in brief:
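Read-out: fluorescence of reporter-specific RT-PCR products resolved by capillary electrophoresis, fitted bidirectionally relative to DMSO. Human HepG2 liver cells carried transfected cis-promoter reporter units and were exposed to chemicals for 24 h.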

In PubChem BioAssay (EPA / NIEHS) one finds outcome and AC50 data, which are given here for 23 compounds.

The source made the active and inactive calls. How the source made its calls: active means hit-call score of the fitted dose curve at least 0.9, where 1 is the maximum; inactive means score below 0.9.

Sequence of Paired box protein Pax-6 (Homo sapiens) (P26367 whole entry, looked up): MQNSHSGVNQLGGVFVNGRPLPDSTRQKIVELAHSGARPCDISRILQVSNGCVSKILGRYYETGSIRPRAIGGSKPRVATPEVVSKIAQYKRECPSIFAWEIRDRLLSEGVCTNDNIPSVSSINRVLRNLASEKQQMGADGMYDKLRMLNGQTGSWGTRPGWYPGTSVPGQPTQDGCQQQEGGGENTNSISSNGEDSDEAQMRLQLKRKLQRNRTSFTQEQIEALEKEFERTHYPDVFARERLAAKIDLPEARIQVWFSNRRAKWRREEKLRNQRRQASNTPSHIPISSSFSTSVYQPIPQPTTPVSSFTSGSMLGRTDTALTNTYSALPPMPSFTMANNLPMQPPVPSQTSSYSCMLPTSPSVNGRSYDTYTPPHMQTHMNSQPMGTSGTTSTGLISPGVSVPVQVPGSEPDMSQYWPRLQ
Sequence of Transcription factor Sp1 (Homo sapiens) (P08047 whole entry, looked up): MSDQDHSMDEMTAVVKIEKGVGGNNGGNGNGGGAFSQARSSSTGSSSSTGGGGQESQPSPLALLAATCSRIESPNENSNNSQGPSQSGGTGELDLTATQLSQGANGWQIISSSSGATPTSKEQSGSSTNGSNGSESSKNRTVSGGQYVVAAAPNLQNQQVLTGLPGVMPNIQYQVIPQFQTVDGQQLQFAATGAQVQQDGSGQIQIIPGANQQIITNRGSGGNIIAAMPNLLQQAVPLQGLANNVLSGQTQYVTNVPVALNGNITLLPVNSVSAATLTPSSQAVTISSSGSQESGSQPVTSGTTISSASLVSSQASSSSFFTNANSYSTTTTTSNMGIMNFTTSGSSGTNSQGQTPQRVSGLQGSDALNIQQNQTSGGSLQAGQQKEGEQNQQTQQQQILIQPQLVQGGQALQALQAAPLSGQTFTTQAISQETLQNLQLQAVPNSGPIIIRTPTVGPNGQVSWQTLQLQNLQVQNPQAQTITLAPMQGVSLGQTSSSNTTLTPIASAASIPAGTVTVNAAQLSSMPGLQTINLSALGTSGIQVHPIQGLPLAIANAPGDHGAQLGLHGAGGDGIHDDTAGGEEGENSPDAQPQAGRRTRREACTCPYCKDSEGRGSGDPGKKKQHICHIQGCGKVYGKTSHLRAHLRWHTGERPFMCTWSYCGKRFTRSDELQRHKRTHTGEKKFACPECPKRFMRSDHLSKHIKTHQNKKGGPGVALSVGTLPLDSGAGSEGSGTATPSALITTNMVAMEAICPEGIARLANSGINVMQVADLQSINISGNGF

In the case of `CCCCCCCCCCCC(=O)OC`, the result in [1], in [2], in [3], in [4], in [5] and in [6] was inactive. The call in test [8] and in [9] was inactive. Besides, the AC50 in test [7] was 59.6 µM (active).
`Cc1ccc(C)c(O)c1C`: the result in [1], in [2], in test [3], in test [4], in test [5] and in test [6] was inactive. Besides, the result in [7] and in [8] was inactive.
Take `O=C(O)CCCCC(=O)O`: the outcome in [1], in test [2], in test [3], in test [4], in test [5] and in test [6] was inactive. Moreover, the outcome in test [7] and in test [8] was inactive.
For the compound `NCC1(Cc2noc(=O)[nH]2)CCCCC1`, the result in [1], in [2], in [3], in [4], in test [5] and in test [6] was inactive. Moreover, the compound was classed as inactive in [7], in test [8] and in test [9].
Consider `c1cc(-c2ccncc2)ccn1`, for which the result in test [1], in test [2], in [3], in [4], in test [5] and in [6] was inactive. The compound was classed as inactive in test [7] and in test [8].
With `O=C(O)Cc1ccccc1Nc1c(Cl)cccc1Cl`, the result in [1], in [2], in test [3], in [4], in test [5] and in [6] was inactive. Also, the call in [7] and in test [8] was inactive.
Regarding `Cc1cccc([N+](=O)[O-])c1C`, the result in [1], in test [2], in [3], in test [5], in test [6] and in [7] was inactive. The compound was classed as inactive in test [8].
On to `CCCCCCOCCO`, for which the outcome in test [1], in [2], in test [3], in [5], in test [6] and in test [7] was inactive. Also, the outcome in [8] was inactive.
Consider `O=c1c(O)c(-c2ccc(O)c(O)c2)oc2cc(O)cc(O)c12`, for which the outcome in test [1], in [2], in [4], in test [5], in test [6] and in test [7] was inactive. Also, the call in [8] and in [9] was inactive. For the same compound, the AC50 in test [10] was 76.2 µM (active).
For the compound `COc1cc(-c2nc(NC(=O)c3cc4cc(C)cc(C)c4n3CC(=O)O)sc2CCC2CCCCC2)c(OC)cc1Cl`, the AC50 in [1] was 4.42 µM (active); in test [2], 14.2 µM (active); in test [4], 10.4 µM (active); in [5], 100 µM (active); in [6], 2.83 µM (active); in test [9], 10.3 µM (active). For the same compound, the result in test [3], in test [7] and in test [8] was inactive.
As to `CCNc1cccc(C)c1`, the result in test [1], in [2], in test [3], in test [4], in test [5] and in test [6] was inactive. Besides, the outcome in test [7], in test [8] and in test [9] was inactive.
Regarding `Cc1oc(-c2ccccc2)nc1CCOc1cccc2c1ccn2CCC(=O)O`, the outcome in [1], in test [2], in test [5], in [6], in [8] and in test [9] was inactive. The figures for the AC50 in [3], in [4] and in [7] were 0.0633 µM (active), 23.8 µM (active) and 26.8 µM (active), respectively.
Turning to `COc1cc(/C=C/C(=O)CC(=O)/C=C/c2ccc(O)c(OC)c2)ccc1O`, the result in [1], in test [3], in test [4], in test [8] and in test [9] was inactive. The AC50 in [2] was 46.6 µM (active); in test [5] it was 43.1 µM (active); in test [6], 44.5 µM (active); in test [7] it was 56.8 µM (active).
Take `Cc1cc(NC(=O)C(=O)O)cc(C)c1Oc1ccc(O)c2c1CCC2`: the outcome in test [1], in test [2], in [10], in test [4], in test [5] and in test [6] was inactive. Also, the compound was classed as inactive in test [7] and in test [8].
Take `CCCc1cc(=O)[nH]c(=S)[nH]1`: the outcome in test [1], in test [2], in test [3], in test [4], in test [5] and in test [6] was inactive. The outcome in [7] and in test [8] was inactive.
As for `Cc1ccc(Cl)cc1`, the outcome in test [1], in test [2], in test [3], in test [4], in test [5] and in [6] was inactive. Moreover, the compound was classed as inactive in test [7] and in test [8].
On to `COc1cc(C=O)ccc1O`, for which the result in test [1], in [2], in test [3], in test [4], in test [5] and in test [6] was inactive. Further, the compound was called inactive in test [7], in test [8] and in [9].
As to `COc1cc(S(=O)(=O)O)c(C)cc1N=Nc1c(O)ccc2cc(S(=O)(=O)O)ccc12`, the result in test [1], in test [2], in [3], in test [4], in test [5] and in test [6] was inactive. For the same compound, the outcome in test [7] and in test [8] was inactive.
As to `OC[C@@H](O)[C@@H](O)[C@H](O)[C@H](O)CO`, the call in test [2], in test [4], in [5], in test [6], in test [7] and in [8] was inactive. Besides, the outcome in test [9] was inactive.
Take `CCCCCC(=O)O`: the result in test [2], in test [3], in [4], in [5], in test [6] and in test [7] was inactive. The result in test [8] and in test [9] was inactive. Moreover, in [10], the AC50 was 53 µM (active).
With `CCCCCCCCCCCCCCCC`, the compound was called inactive in test [2], in [3], in [5], in test [6], in test [7] and in test [8].
As for `Cc1c(C(=O)O)c(O)cc2c1C(=O)c1c(O)c([C@@H]3O[C@H](CO)[C@@H](O)[C@H](O)[C@H]3O)c(O)c(O)c1C2=O`, the call in test [2], in test [3], in test [4], in [5], in test [6] and in [7] was inactive. The compound was classed as inactive in [8].
On to `Cc1cccc(Nc2cc(Cl)nc(SCC(=O)O)n2)c1C`, for which the result in [1], in test [2], in test [4], in [5], in [6] and in test [7] was inactive. Also, the outcome in test [8] and in test [9] was inactive.
